These results are taken from PubChem BioAssay.

Unmarked numbers belong to inactive results. For some assays here: Results with a measured potency or affinity are listed apart. The source made the active and inactive calls. Unless noted, how the calls were made is not given here.

The nature of assay [1]: antimalarial activity against Dd2 strain (AID 2302;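 active means growth inhibition above 50% at the single 2 µM test dose, taken to imply half-maximal potency below 2 µM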;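 further: 0% = DMSO untreated growth and 100% = chloroquine plus artemisinin killed control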). Conditions: P. falciparum Dd2 in RBCs, LDH growth readout, 72 h; at 2 µM; stronger effect = higher value.
Assay [2] in a line: human hepatoma cell viability loss – ATP luminescence, cytotoxicity control for P. falciparum antimalarial project, primary screen (AID 2303;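 active means inhibition above 50%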;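 further: 0% = DMSO wells and 100% = digitonin-killed cells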). As to conditions: HepG2 viability, 24-48 h, at 10 µM, stronger effect = higher value.
Assay [3] deals with L-lactate dehydrogenase (Plasmodium falciparum (isolate CDC / Honduras)) (UniProt Q27743). Description: PfLDH activity inhibition – cell lysate, 3D7 strain, counter-screen for P. falciparum growth inhibition project (AID 2304).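 Further: 0% = vehicle and 100% = reference inhibitor.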 As to conditions: P. falciparum 3D7 crude extract, LDH APAD/NBT absorbance; at 2 µM; stronger effect = higher value. For orientation: The purpose of a counterscreen is to sort out artefacts and off-target activity.

Assay [4] is described as follows: inhibition of 3D7 malaria parasite growth – strain 3D7 (AID 2306).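 Further: 0% = DMSO wells and 100% = chloroquine plus artemisinin control wells.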 Conditions: P. falciparum 3D7 erythrocytic growth, LDH absorbance, 72 h; at 2 µM; stronger effect = higher value.
For assay [5], the target named is Calcium-dependent protein kinase 1 (Plasmodium falciparum (isolate 3D7)) (UniProt P62344). Description: PfCDPK1 kinase inhibitors, biochemical, TCAMS library (AID 1159585; cut-off not given, nearly all actives have IC50 up to about 0.98 µM;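 further: inhibitors leave more ATP so luminescence rises with inhibition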). As to conditions: recombinant PfCDPK1, Kinase-Glo ATP depletion luminescence. For orientation: Kinase-Glo measures the ATP left after a reaction by luminescence.
Assay [6] deals with Plasmodium falciparum protein kinase 6 (PK6, PF3D7_1337100) (UniProt Q8IDW1). Description: PfPK6 kinase inhibitors, biochemical, TCAMS library (AID 1159586). As to conditions: recombinant PfPK6, Kinase-Glo ATP depletion luminescence.
Assay [7] deals with Protein kinase 7 (PK7), Plasmodium falciparum 3D7 (PF3D7_0213400) (UniProt Q7YTF7). Kind of assay: inhibition of Plasmodium PK7 catalytic activity – biochemical, TCAMS antimalarial set, Kinase-Glo luminescence (AID 1159587). As to conditions: recombinant PfPK7, Kinase-Glo ATP depletion luminescence.
The target in assay [8] is Calcium-dependent protein kinase 4 (Plasmodium falciparum (isolate 3D7)) (UniProt Q8IBS5). Description: PfCDPK4 kinase inhibitors, biochemical, TCAMS library (AID 1159588; cut-off not given, nearly all actives have IC50 up to about 0.91 µM). As to conditions: recombinant PfCDPK4, Kinase-Glo ATP depletion luminescence.
Calcium-dependent protein kinase 4 (Plasmodium falciparum (isolate 3D7)), sequence (Q8IBS5 whole entry, looked up): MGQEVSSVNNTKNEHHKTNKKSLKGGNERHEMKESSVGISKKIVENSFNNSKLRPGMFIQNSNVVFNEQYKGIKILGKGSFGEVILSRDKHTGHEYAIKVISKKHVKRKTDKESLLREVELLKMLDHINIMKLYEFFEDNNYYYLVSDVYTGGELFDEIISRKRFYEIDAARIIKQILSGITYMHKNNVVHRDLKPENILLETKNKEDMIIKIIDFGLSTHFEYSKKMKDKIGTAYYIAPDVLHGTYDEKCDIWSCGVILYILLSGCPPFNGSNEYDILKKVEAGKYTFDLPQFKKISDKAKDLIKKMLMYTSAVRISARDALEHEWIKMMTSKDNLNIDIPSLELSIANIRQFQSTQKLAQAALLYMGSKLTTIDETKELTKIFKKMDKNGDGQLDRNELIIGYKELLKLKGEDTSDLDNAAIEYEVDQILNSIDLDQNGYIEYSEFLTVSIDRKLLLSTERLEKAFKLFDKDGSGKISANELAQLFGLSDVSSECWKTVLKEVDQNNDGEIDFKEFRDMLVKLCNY

Protein kinase 7 (PK7), Plasmodium falciparum 3D7 (PF3D7_0213400), sequence (Q7YTF7 1-343): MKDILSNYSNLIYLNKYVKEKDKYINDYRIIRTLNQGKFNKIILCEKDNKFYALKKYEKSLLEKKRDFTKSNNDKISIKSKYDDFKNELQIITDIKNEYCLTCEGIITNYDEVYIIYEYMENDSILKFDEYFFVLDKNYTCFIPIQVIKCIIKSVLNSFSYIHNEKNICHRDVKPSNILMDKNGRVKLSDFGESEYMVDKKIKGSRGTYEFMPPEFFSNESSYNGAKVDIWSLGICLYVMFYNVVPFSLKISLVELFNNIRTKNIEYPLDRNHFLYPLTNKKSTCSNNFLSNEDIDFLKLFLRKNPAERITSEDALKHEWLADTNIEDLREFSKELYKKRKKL
Calcium-dependent protein kinase 1 (Plasmodium falciparum (isolate 3D7)), sequence (P62344 whole entry, looked up): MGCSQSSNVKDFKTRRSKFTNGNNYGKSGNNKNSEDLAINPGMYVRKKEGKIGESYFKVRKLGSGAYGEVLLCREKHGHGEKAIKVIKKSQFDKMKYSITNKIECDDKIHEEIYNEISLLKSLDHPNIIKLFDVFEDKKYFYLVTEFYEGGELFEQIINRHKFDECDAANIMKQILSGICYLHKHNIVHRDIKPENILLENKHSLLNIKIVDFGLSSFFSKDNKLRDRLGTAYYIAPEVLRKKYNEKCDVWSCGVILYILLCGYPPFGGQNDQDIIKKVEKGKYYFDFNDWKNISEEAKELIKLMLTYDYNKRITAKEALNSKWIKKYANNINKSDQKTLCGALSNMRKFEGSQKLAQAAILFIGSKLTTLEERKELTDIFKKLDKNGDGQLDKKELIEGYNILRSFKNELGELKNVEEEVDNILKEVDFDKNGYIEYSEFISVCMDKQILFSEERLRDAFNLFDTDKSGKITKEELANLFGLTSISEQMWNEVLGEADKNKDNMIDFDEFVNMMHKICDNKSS
L-lactate dehydrogenase (Plasmodium falciparum (isolate CDC / Honduras)), sequence (Q27743 whole entry, looked up): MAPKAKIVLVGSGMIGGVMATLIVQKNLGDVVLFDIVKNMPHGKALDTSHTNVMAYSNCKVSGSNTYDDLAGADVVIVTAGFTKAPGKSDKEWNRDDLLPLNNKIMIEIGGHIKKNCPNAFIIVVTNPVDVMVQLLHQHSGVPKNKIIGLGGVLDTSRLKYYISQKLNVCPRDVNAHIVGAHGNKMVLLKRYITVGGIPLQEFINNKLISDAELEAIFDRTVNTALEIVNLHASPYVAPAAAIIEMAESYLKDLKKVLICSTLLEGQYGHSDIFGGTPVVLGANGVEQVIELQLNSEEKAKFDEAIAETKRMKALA
Plasmodium falciparum protein kinase 6 (PK6, PF3D7_1337100), sequence (Q8IDW1 1-305): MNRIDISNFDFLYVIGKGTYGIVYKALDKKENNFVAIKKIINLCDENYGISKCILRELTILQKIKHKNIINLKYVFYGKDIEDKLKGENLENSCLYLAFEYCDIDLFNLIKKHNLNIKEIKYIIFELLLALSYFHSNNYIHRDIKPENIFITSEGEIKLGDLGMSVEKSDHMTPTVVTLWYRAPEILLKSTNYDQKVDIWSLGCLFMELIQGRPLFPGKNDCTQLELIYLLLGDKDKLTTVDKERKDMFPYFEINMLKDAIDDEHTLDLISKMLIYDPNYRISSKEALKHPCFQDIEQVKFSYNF

What is called inhibition is the relative decrease from the control value, in per cent. With `O=S(=O)(Nc1ccc(CCN2CCC(N3CCCCC3)CC2)cc1)c1ccccc1C(F)(F)F`, the growth inhibition in assay [1] was 8%; in assay [4], 95% (active). Further, the inhibition is 9% in assay [2] and -3% in assay [3]. Besides, the result in assay [5], in assay [6], in assay [7] and in assay [8] was inactive.
For the compound `CCCN(CCC)S(=O)(=O)c1ccc(C(=O)N2CCC(C(=O)OCC)CC2)cc1`, the growth inhibition was 41% in assay [1] and 98% (active) in assay [4]. In addition, the inhibition is 26% in assay [2] and 1% in assay [3]. For the same compound, the outcome in assay [5], in assay [6], in assay [7] and in assay [8] was inactive.
Regarding `CCN(CC)CCN(Cc1ccc(-c2ccc(C(F)(F)F)cc2)nc1)C(=O)Cn1c(SCc2ccc(F)cc2)nc(=O)c2sccc21`, the growth inhibition in assay [1] is 66% (active); in assay [4], 96% (active). Besides, the values for the inhibition in assay [2] and in assay [3] were 43% and -2%, respectively. In addition, the result in assay [5], in assay [6], in assay [7] and in assay [8] was inactive.
With `COc1ccc2c(c1)CC1CN(CCCCNC(=O)c3ccc(NC(=O)c4cc(Cl)cc(Cl)c4)cc3)CCN1C2` (configuration not stated), the growth inhibition in assay [1] is 57% (active); in assay [4], 101% (active). The inhibition in assay [2] is 7%; in assay [3], 1%. The result in assay [5], in assay [6], in assay [7] and in assay [8] was inactive.
On to `COc1ccc2nccc([C@@H](O)CN3CCC(NC(=O)c4[nH]c5ccccc5c4-c4ccccc4)CC3)c2c1`, for which the figures for the growth inhibition in assay [1] and in assay [4] were 68% (active) and 96% (active), respectively. The inhibition in assay [2] is 18%; in assay [3], 0%. Besides, the result in assay [5], in assay [6], in assay [7] and in assay [8] was inactive.
On to `COc1cccc(C(=O)Nc2ccc(Oc3ccc(Cl)cc3)cc2)c1`, for which the growth inhibition in assay [1] is -2%; in assay [4], 92% (active). For the same compound, the inhibition in assay [2] was 33%; in assay [3], -5%. Moreover, the result in assay [5], in assay [6], in assay [7] and in assay [8] was inactive.
On to `C=CCN1C(=O)C(C(C)=O)=C(O)C1c1ccccc1` (configuration not stated), for which the figures for the growth inhibition in assay [1] and in assay [4] were 97% (active) and 93% (active), respectively. Further, the inhibition in assay [2] was 41%; in assay [3], -4%. Besides, the result in assay [5], in assay [6], in assay [7] and in assay [8] was inactive.
On to `C=CCn1c(SCC(=O)Nc2cc(Cl)ccc2Cl)nc2sc(C)cc2c1=O`, for which the growth inhibition was 96% (active) in assay [1] and 97% (active) in assay [4]. Also, the results for the inhibition in assay [2] and in assay [3] were 8% and 0%, respectively. For the same compound, the outcome in assay [5], in assay [6], in assay [7] and in assay [8] was inactive.
In the case of `CCCc1cn2c3c(cc(C(=O)N[C@@H](Cc4ccccc4)[C@H](O)CNC4CCOCC4)cc13)N(CC)S(=O)(=O)CC2`, the growth inhibition in assay [1] was 98% (active); in assay [4], 97% (active). The inhibition in assay [2] is 2%; in assay [3] it was -2%. The result in assay [5], in assay [6], in assay [7] and in assay [8] was inactive.
As to `CC(C)Cc1cnc2nc(N)nc(N)c2c1`, the growth inhibition is -2% in assay [1] and 98% (active) in assay [4]. The inhibition in assay [2] is 66% (active); in assay [3] it was 1%. The result in assay [5], in assay [6], in assay [7] and in assay [8] was inactive.
As to `CCc1cccc(OCC2CCCN(c3ccc(C(=O)NC4CC4)cn3)C2)c1` (configuration not stated), the growth inhibition in assay [1] is 73% (active); in assay [4], 94% (active). The values for the inhibition in assay [2] and in assay [3] were -1% and 5%, respectively. Also, the outcome in assay [5], in assay [6], in assay [7] and in assay [8] was inactive.
Consider `Cc1ccc(NC(=O)Nc2ccc(S(=O)(=O)c3ccc(NC(=O)Nc4ccc(C)c(Cl)c4)cc3)cc2)cc1Cl`, for which the growth inhibition in assay [1] is 42%; in assay [4], 99% (active). For the same compound, the inhibition in assay [2] is 49%; in assay [3], 4%. In addition, the result in assay [5], in assay [6], in assay [7] and in assay [8] was inactive.
In the case of `O=C(Nc1cccc(C(F)(F)F)c1)c1cccc(S(=O)(=O)NCC2CCCN(CC3CCCCC3)C2)c1` (configuration not stated), the growth inhibition in assay [1] is 11%; in assay [4], 99% (active). For the same compound, the inhibition is 17% in assay [2] and -1% in assay [3]. Further, the result in assay [5], in assay [6], in assay [7] and in assay [8] was inactive.
Take `O=C(Nc1ccon1)c1cc(-c2cccnc2)nc2ccc(Br)cc12`: the growth inhibition in assay [1] was 77% (active); in assay [4] it was 99% (active). Besides, the inhibition in assay [2] is 7%; in assay [3], -3%. Moreover, the outcome in assay [5], in assay [6], in assay [7] and in assay [8] was inactive.
Take `CC(=O)COc1c(C2CCN(CCCCNC(=O)c3ccc(-c4ccc(C(F)(F)F)cc4)cc3)CC2)ccc2c1CCCC2`: the growth inhibition in assay [1] is 53% (active); in assay [4], 99% (active). For the same compound, the inhibition in assay [2] is 100% (active); in assay [3], -7%. The outcome in assay [5], in assay [6], in assay [7] and in assay [8] was inactive.
Turning to `COc1ccc2c(-c3ccccc3)noc2c1`, the growth inhibition in assay [1] is 34%; in assay [4], 98% (active). Further, the inhibition was -4% in assay [2] and -2% in assay [3]. Besides, the result in assay [5], in assay [6], in assay [7] and in assay [8] was inactive.
Regarding `CC1(C)N=C(N)N=C(N)N1OCCCOc1ccccc1N`, the values for the growth inhibition in assay [1] and in assay [4] were 95% (active) and 93% (active), respectively. The inhibition in assay [2] was 70% (active); in assay [3], 8%. Besides, the outcome in assay [5], in assay [6], in assay [7] and in assay [8] was inactive.
In the case of `CC(=O)Nc1ccc(CN2CCC(NC(=O)c3ccc(-c4cccc(OC(C)C)c4)s3)CC2)cc1`, the growth inhibition in assay [1] is 13%; in assay [4], 89% (active). In addition, the inhibition in assay [2] is 14%; in assay [3], -5%. Also, the result in assay [5], in assay [6], in assay [7] and in assay [8] was inactive.
Turning to `CCc1ccc(S(=O)(=O)Nc2ccc(CCN3CCC(N4CCCCC4)CC3)cc2)cc1`, the growth inhibition in assay [1] is 13%; in assay [4] it was 100% (active). Besides, the values for the inhibition in assay [2] and in assay [3] were 35% and -2%, respectively. Further, the outcome in assay [5], in assay [6], in assay [7] and in assay [8] was inactive.
